# Screening data deposited in PubChem BioAssay by National Center for Advancing Translational Sciences (NCATS).
# Rab9 prom act: Rab9 promoter activation | Huh7 Rab9 promoter-luciferase reporter, luminescence, 24 h | Potency, µM (doses to about 9.22 µM), hits mostly activators | hit rate 2.8% among 320,000; further: nearly all actives have a fitted effect of over 60% in size
#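 Cell-based reporter: Huh7 stable for Rab9 promoter-driven luciferase, plated in reduced-serum medium with 10% FBS at 1500 cells/well, compound-treated 24 h at 37 °C, luminescence read after 10 min reagent.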
# ELG1 genotoxic: genotoxicity induction in ELG1-luciferase HEK293T cells | HEK293T ELG1-luciferase reporter, luminescence, 16 h | Potency, µM (doses to about 46 µM), actives largely listed as activators | hit rate 1.3% among 330,000; further: nearly all actives have a fitted effect of over 60% in size
#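 16 hr compound incubation (37 °C, 5% CO2) of HEK293T cells carrying luciferase-tagged ELG1; luciferase then measured by ONE-Glo luminescence after 30 min at RT.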
# NPC1 prom act: activates the NPC1 promoter | Huh7 NPC1 promoter luciferase reporter, 24 h | Potency, µM (doses to about 9.22 µM), usual class: activators | hit rate 2.4% among 320,000; further: nearly all actives have a fitted effect of over 60% in size
#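 In 1536-well qHTS, Huh7 cells harboring an NPC1 promoter–luciferase construct received compound for 24 h; activation was quantified by luminescence following luciferase reagent addition.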
# FLuc modulator: inhibits or activates purified firefly luciferase, miR-21 counter-screen; purified FLuc, Km substrates, luminescence inhibition; AID 588342; P08659; Potency, µM (doses to about 57.5 µM), actives largely listed as inhibitors; hit rate 6.9% among 360,000; further: nearly all actives have a fitted effect of over 55% in size
# Target sequence (P08659 whole entry, looked up): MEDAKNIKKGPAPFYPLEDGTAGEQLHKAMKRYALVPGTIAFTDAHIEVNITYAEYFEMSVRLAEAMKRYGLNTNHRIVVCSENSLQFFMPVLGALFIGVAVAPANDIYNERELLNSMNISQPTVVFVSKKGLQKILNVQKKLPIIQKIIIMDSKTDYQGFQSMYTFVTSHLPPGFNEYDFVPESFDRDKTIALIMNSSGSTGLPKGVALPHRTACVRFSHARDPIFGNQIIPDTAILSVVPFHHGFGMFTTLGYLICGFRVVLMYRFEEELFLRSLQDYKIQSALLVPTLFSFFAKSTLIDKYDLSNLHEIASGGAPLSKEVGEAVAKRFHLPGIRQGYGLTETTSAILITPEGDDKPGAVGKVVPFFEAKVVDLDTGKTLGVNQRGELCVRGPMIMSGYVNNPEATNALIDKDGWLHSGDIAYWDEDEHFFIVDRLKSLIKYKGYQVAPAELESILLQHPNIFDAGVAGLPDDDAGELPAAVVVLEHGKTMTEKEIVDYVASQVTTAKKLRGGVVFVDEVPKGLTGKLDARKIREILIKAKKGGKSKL
#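 Purified P. pyralis luciferase (10nM final) with 10uM D-luciferin and 10uM ATP (Km levels) in 50mM Tris acetate pH 7.5, 10mM Mg acetate, 0.01% Tween-20, 0.05% BSA; qHTS 6-point titration, ~60 µM downward; luminescence read.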
# ELG1 DNA repair: ELG1-dependent DNA repair inhibition. HEK293T ELG1-luciferase reporter, luminescence, 16 h; DNA damage induced by 5-fluorouridine. Potency, µM (doses to about 46.1 µM), most hits filed as inhibitors. hit rate 2.3% among 330,000. AID 504467; further: nearly all actives have a fitted effect of over 55% in size
#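 Overnight (16 hr) co-exposure of 2,000 cells/well to 5-fluorouridine and compound at 37 °C preceded detection. Luciferase was quantified via ONE-Glo luminescence; loss of signal denotes inhibition.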
# SMN2 splice enh: enhancers of SMN2 splice variant expression; HEK293 SMN2-luciferase splicing reporter, luminescence, 30-36 h; Potency, µM (series often up to 46.1 µM), usual class: activators; hit rate 2.8% among 210,000; AID 1458; further: nearly all actives have a fitted effect of over 55% in size
#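 HEK293 cells carry an SMN2 […]–luciferase reporter in which exon 7 inclusion puts luciferase in frame. Cells were plated 10-12 h before compound addition, then incubated 30-36 h at 37C. ONE-Glo luminescence was read; sodium butyrate at 4.5 mM final served as control.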
# Hits are given with their value; 0 = inactive; ? = inconclusive; - = not tested or not shown; [ ] = another dose, or the depositor's remark. Shown are actives, neighbours in structure and some others; about 9.2% of the full set was active somewhere. The call rests on the fitted dose curve; in most records, active means well fitted curve in the direction sought with a large enough effect; inconclusive means small, poorly fitted or top-dose-only effect, or another doubt; inactive means no such curve, though single readings can be large; an effect the other way counts as inactive or inconclusive.
SMILES,Rab9 prom act,ELG1 genotoxic,NPC1 prom act,FLuc modulator,ELG1 DNA repair,SMN2 splice enh
CC1CCN(C(=O)COC(=O)c2n[nH]c3ccccc23)CC1,3.2µM,?,3.5µM,?,?,?
CCOC(=O)c1c(-c2ccc(OCC)cc2)csc1NC(=O)CCN1C(=O)c2ccccc2C1=O,0,0,0,0,12µM,0
NS(=O)(=O)c1ccc(CCNc2ncnc3c2cnn3-c2cccc(Cl)c2)cc1,-,-,-,0,-,-
COc1cc(/C=C2/SC(=O)N(Cc3ccccc3)C2=O)ccc1OCc1ccncc1,0,0,0,0,10.3µM,0
Nc1c(C(=O)Nc2ccc(Cl)c(C(=O)O)c2)sc2nc3c(cc12)CCCC3,?,0,?,2.7µM,?,-
O=C1C(Cl)=C(N2CCCCC2)C(=O)C(Cl)=C1c1cnc(N2CCCCC2)s1,0,0,0,9.5µM,?,0
N#CC1=C2SCN(c3ccccc3)CN2C(=O)CC1c1c(Cl)cccc1Cl (stereo not drawn),0,0,0,11µM,?,0
COC(=O)c1nn(-c2ccccc2)nc1-c1nn(-c2ccccc2)nc1C(=O)OC,0,?,0,2.39µM,0,0
Cc1cc(Cl)ccc1NC(=O)c1cc2ccccn2n1,-,-,-,4.8µM,-,-
CCCn1c2ccccc2c2cnn(CC(=O)NCc3ccc(OC)cc3)c(=O)c21,-,-,-,0,-,-
CCCCNC(=S)N1CCN(C(c2ccccc2)c2ccccc2)CC1,0,0,0,0,21µM,0
O=C(COc1ccc(F)cc1Br)NCc1ccccn1,-,-,-,?,-,0
CC(=O)c1ccc(N2C(=O)N(Cc3cccc(C(F)(F)F)c3)c3ccccc3S2(=O)=O)cc1,-,-,-,0,-,-
Cc1ccccc1C(=O)c1c[nH]c(C(=O)N2CCN(c3ccccc3F)CC2)c1,0,0,0,0,23µM,0
N/C(=N\OC(=O)/C=C/c1ccccc1)c1ccccc1,?,8.2µM,?,1.51µM,?,-
CC1(C)CC(=O)C(C=Nc2ccc3c(c2)OCO3)=C(O)C1,0,?,0,15µM,?,?
CCN1C(c2ccccc2)=C(c2ccccc2)S/C1=C/C=C1\SC(=S)N(C)C1=O,0,0,0,?,10µM,0
CC(C)C[C@@H](CN=[N+]=[N-])N1CCN(C)CCC1=O,0,0,0,0,0,-
Cc1ccc(NC(=O)NCCN2C(=O)C3C4C=CC(C4)C3C2=O)cc1 (stereo not drawn),1.6µM,7.3µM,2.5µM,17µM,?,11µM
COc1cc(C(=O)Nc2ccc3c(c2)ncn3C(C)(C)C)cc(OC)c1OC,0,0,0,?,?,-
O=C(COC(=O)CNC(=O)c1ccc(Br)cc1)Nc1nnc(-c2ccccc2)o1,0,0,0,?,0,-
COc1cc(Cl)ccc1OCc1cc(C(=O)NCc2cc(C(C)C)no2)no1,1.3µM,?,?,9.5µM,?,-
CC(C)c1ccc(C(=O)Nc2cccnc2)cc1,?,5.2µM,1.6µM,3.4µM,?,-
COCCn1c(C)cc(C(=O)COC(=O)C2CC(=O)N(CCc3ccc(OC)c(OC)c3)C2)c1C (stereo not drawn),0,0,0,10.7µM,?,-
CN1CCN(C(=O)c2cc3ccccc3[nH]2)CC1,0,0,0,0,0,-
SMILES,Rab9 prom act,ELG1 genotoxic,NPC1 prom act,FLuc modulator,ELG1 DNA repair,SMN2 splice enh
O=C(CNc1ccc(F)cc1)c1ccccc1,0,?,0,15µM,?,0
CCOC(=O)CCNC(=O)N1CCCC(C(=O)c2cc(C)c(OC)c(C)c2)C1 (stereo not drawn),0,0,0,0,0,-
COc1ccc(-c2ccc3c(N)c(C(=O)Nc4cc(F)ccc4C)sc3n2)cc1,-,-,-,?,-,0
Cc1ccc(C(=O)N2CCc3ccccc32)o1,1.58µM,?,2.24µM,9.53µM,?,7.94µM
CC1(C(=O)OCC(=O)Nc2ccccc2)CC1(Cl)Cl (stereo not drawn),?,0,?,16.9µM,?,0
Cc1cccc2sc(NC(=O)C3CCCN(S(=O)(=O)c4cccc5nonc45)C3)nc12 (stereo not drawn),0,0,0,0,?,0
COc1ccc(-n2c(C)c([N+](=O)[O-])c3ccc(O)c(CN4CCCCC4)c32)cc1,0,0,0,0,10µM,0
Cc1cc(NC(=O)Nc2ccc3c(ccn3C)c2)sn1,6.5µM,-,7.3µM,-,-,?
O=C(O)c1cccc2c1/C(=N/Nc1ccc([N+](=O)[O-])cc1[N+](=O)[O-])c1ccccc1-2,0,0,0,0,0,-
O=C(Nc1nnc(SCC(=O)N2CCOCC2)s1)c1ccccc1,?,?,0,2.69µM,?,14.1µM
CC(C)c1nc2ccc(C(=O)NCCCN3CCN(c4ccccc4F)CC3)cc2o1,-,-,-,0,-,-
CC1=NN(c2ccccc2)C(=O)/C1=C\N1CC(C)OC(C)C1 (stereo not drawn),0,0,0,?,0,0
CCc1ccc(CNC(=O)C2CCN(S(=O)(=O)N3CCCC3)CC2)cc1,0,0,0,0,0,-
O=C(N/N=C/c1ccc(Cl)cc1Cl)c1cccc(F)c1,2µM,?,1.78µM,3.38µM,?,?
CCN(Cc1nc2cc(Cl)ccc2c(=O)[nH]1)C(=O)c1nn(C)c(=O)c2ccccc12,0,0,0,0,?,-
CCOC(=O)c1c(-c2ccc(C)o2)csc1NC(=O)CN(C)CC(=O)Nc1ccc(C)cc1,0,0,0,0,15µM,0
Cc1nc2ccc(S(=O)(=O)Nc3cc(-c4nc5cccnc5s4)ccc3C)cc2s1,0,?,0,19µM,?,16µM
COc1ccccc1Nc1sc(C(=O)c2ccc3c(c2)OCO3)c(N)c1S(=O)(=O)c1ccccc1,-,-,-,0,-,-
CC(C)Oc1ccc(CNC(=O)Cn2nc(N3CCN(c4ccccc4)CC3)ccc2=O)cc1,-,-,-,0,-,-
O=C(C[C@H]1C/C=C/CC[C@H](Cc2ccc(F)cc2)C(=O)O[C@H](c2ccccc2)CNC1=O)NCCO,-,0,-,-,0,-
C=CCOc1ccc(/C=C2\C(=N)N3N=C(S(=O)(=O)CC)SC3=NC2=O)cc1OC,0,0,0,9.5µM,0,0
O=C1C=C(NCCN2CCOCC2)C(=O)c2cnccc21,0,0,0,0,4.1µM,0
O=C(C1CCN(S(=O)(=O)c2cccc3cccnc23)CC1)N1CCCC1,0,0,0,0,0,0
CCOc1cccc(C(=O)Nc2ccc(NC(=O)c3ccccc3)c(C)c2)c1,0,0,0,13µM,0,-
CC1=NN(c2ccccc2)C(=O)/C1=C/C=C/c1ccccc1,0,0,0,?,21µM,0
Cc1ccc(NC(=O)c2nc(S(=O)(=O)Cc3ccccc3C)ncc2Cl)cc1C,0,0,0,10.7µM,?,-
CCN1CCN(c2ccc(S(=O)(=O)N3CCCCC3)cc2NC(=O)c2ccc(C)o2)CC1,0,0,0,0,0,-
O=C(O)Cn1cc(/C=C2/SC(=O)N(CC(=O)N3CCCCCC3)C2=O)c2ccccc21,0,0,0,?,0,-
